The values below come from ChEMBL document CHEMBL2218924, “A broad activity screen in support of a chemogenomic map for kinase signalling research and drug discovery” (Biochem J, 2013).

For test [1], the target named is Tyrosine-protein kinase SYK (Homo sapiens) (UniProt P43405). Conditions: at 10 µM.
Test [2] has as its target T1, Serine/threonine-protein kinase TAO2 (Homo sapiens) (UniProt Q9UL54).
T1 sequence (whole entry): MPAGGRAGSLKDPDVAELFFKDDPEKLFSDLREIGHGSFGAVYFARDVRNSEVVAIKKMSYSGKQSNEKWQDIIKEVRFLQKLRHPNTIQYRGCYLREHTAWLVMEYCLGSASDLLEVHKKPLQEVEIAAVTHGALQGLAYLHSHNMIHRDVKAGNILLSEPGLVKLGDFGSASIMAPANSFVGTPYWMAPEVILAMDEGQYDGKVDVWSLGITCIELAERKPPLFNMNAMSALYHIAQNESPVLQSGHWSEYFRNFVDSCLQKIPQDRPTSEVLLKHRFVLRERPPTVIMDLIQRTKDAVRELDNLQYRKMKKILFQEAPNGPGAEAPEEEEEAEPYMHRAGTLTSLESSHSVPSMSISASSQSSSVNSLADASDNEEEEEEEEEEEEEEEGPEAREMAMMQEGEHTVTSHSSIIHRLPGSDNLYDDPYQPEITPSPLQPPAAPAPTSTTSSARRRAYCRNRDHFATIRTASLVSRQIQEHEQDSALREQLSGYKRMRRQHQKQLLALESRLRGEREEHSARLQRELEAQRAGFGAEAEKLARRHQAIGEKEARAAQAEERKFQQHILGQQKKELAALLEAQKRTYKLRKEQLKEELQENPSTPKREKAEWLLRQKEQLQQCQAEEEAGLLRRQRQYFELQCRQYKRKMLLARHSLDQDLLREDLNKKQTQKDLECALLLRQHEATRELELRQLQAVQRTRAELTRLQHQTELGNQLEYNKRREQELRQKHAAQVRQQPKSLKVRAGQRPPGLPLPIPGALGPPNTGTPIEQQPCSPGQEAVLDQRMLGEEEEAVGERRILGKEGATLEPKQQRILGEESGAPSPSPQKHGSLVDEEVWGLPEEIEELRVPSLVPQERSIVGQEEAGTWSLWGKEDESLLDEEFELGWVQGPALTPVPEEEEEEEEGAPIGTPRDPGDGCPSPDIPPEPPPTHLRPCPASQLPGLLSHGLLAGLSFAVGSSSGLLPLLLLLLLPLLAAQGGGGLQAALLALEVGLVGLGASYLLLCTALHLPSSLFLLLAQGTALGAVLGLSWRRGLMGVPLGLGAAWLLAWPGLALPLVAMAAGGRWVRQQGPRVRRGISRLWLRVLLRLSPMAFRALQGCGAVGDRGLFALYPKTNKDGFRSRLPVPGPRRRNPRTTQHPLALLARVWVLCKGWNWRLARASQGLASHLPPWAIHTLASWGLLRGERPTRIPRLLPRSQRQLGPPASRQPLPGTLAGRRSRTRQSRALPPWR
To be noted: at 10 µM.

Test [3] deals with T2, Serine/threonine-protein kinase TAO3 (Homo sapiens) (UniProt Q9H2K8).
T2 sequence (whole entry): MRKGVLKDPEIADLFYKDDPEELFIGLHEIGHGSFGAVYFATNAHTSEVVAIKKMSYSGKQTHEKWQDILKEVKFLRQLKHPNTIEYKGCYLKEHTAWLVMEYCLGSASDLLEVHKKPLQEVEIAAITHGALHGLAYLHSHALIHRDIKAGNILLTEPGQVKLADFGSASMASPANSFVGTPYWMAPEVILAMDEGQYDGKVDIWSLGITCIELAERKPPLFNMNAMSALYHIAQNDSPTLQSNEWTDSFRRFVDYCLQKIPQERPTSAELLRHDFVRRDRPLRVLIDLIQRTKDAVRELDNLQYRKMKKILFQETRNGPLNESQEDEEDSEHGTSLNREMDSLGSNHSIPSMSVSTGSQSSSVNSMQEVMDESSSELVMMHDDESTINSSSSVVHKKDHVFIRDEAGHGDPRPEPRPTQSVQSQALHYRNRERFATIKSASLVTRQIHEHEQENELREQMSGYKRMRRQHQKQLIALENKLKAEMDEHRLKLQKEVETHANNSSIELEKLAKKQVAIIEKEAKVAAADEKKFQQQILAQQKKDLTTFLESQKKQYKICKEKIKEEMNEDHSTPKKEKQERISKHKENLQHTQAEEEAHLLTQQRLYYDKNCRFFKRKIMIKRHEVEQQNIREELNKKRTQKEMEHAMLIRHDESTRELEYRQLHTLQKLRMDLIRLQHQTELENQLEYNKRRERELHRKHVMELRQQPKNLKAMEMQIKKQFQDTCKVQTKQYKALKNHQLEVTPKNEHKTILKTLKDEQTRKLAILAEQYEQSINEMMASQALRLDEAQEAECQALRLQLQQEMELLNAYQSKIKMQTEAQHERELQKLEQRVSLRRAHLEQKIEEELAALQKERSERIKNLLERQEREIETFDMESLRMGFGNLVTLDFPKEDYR
Conditions: at 1 µM.

The target of test [4] is T3, TGF-beta receptor type-1 (Homo sapiens) (UniProt P36897).
T3 sequence (whole entry): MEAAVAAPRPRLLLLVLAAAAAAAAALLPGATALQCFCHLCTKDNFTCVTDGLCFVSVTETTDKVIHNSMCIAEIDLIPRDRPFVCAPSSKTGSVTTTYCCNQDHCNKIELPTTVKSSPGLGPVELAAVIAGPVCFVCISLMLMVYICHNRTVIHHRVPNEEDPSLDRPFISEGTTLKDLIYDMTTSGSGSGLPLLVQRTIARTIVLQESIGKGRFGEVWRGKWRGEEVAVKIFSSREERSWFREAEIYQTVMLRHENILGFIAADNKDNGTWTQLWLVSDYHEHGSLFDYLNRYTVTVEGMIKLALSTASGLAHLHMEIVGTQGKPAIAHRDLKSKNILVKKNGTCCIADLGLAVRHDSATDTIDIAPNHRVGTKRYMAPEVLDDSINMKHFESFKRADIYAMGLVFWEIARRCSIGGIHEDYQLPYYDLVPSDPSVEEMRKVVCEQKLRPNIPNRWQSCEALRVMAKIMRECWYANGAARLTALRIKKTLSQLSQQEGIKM
To be noted: at 10 µM.

Test [5] deals with T4, Inhibitor of nuclear factor kappa-B kinase subunit alpha (Homo sapiens) (UniProt O15111).
T4 sequence (whole entry): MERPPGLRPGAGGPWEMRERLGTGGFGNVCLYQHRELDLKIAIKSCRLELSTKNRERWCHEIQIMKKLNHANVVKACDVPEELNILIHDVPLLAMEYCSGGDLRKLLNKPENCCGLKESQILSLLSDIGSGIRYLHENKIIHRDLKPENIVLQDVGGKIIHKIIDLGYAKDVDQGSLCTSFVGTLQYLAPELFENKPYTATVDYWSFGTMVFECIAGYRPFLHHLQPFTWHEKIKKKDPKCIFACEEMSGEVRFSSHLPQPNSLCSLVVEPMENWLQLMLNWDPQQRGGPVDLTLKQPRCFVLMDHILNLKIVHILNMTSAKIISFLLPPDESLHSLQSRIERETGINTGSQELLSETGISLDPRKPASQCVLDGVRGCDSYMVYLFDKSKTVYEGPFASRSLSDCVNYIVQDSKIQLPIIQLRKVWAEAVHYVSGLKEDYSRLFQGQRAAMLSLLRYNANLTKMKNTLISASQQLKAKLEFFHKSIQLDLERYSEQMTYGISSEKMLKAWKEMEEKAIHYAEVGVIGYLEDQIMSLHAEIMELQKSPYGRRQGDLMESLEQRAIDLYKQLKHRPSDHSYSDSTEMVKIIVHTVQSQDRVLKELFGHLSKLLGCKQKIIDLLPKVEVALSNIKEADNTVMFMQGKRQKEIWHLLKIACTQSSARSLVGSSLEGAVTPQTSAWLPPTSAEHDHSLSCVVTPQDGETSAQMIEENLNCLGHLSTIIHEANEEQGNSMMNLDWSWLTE
To be noted: at 1 µM.

The target in test [6] is T5, Mitogen-activated protein kinase kinase kinase 7 (Homo sapiens) (UniProt O43318).
T5 sequence (whole entry): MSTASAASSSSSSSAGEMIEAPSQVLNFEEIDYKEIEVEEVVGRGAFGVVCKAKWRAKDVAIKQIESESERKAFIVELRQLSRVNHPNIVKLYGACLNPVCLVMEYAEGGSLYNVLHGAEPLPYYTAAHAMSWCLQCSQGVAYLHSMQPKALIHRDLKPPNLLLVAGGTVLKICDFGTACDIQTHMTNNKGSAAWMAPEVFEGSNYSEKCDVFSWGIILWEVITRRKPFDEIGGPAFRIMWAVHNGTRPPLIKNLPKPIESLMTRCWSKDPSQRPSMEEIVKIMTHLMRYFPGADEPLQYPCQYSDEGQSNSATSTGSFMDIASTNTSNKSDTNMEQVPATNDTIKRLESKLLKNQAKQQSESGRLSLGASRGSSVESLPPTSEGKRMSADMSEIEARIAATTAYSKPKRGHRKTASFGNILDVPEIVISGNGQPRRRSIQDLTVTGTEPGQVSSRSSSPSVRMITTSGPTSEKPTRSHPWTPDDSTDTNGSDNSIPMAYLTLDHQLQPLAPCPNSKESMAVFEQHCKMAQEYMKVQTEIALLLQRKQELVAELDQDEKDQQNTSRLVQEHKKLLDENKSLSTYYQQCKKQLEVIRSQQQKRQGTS
Conditions: at 10 µM.

The target of test [7] is T6, Serine/threonine-protein kinase TBK1 (Homo sapiens) (UniProt Q9UHD2).
T6 sequence (whole entry): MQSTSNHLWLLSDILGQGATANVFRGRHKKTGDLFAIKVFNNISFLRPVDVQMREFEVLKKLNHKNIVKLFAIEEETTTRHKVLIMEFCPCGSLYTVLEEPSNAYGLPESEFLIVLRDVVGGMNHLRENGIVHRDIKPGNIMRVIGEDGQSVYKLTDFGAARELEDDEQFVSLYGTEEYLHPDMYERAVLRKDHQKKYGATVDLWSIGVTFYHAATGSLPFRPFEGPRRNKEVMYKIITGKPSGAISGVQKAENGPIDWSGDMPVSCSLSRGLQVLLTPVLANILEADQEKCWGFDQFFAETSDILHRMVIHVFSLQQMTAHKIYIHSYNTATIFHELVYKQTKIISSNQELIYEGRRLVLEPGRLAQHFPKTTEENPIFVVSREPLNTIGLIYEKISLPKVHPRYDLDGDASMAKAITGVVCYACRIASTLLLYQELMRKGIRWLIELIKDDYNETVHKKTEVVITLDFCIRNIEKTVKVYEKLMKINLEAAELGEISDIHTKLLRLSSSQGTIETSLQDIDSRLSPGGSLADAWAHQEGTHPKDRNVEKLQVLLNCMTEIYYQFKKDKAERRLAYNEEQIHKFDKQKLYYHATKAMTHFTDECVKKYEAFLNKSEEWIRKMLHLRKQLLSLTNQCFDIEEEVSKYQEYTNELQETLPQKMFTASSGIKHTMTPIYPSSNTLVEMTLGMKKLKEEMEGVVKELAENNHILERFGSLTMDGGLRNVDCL
Conditions: at 1 µM.

For test [8], the target named is T6, Serine/threonine-protein kinase TBK1 (Homo sapiens). Conditions: at 10 µM.
Test [9] addresses T4, Inhibitor of nuclear factor kappa-B kinase subunit alpha (Homo sapiens). To be noted: at 10 µM.

With `O=c1c(-c2ccc(F)cc2)c(-c2ccncc2)[nH]n1-c1ccc(Cl)cc1`, the residual activity in test [1] is 37%; in test [2], 77%; in test [3], 99%; in [4], 30%; in test [5], 131%.
On to `NC(=O)c1cccc(-c2cc(Nc3ccc(OC(F)(F)F)cc3)ncn2)c1`, for which the residual activity was found to be 95% in [6]; 98% in test [7]; 79% in test [8]; 128% in test [5]; 149% in [9].
